Test [1] in a line: qHTS assay to identify small molecule inhibitors of chordoma cells - UCH-1 (AID 1259355). Further: nearly all actives have a fitted effect of over 55% in size. On potency: series mostly up to about 46 µM. Put shortly:
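Seed 800 cells per well; incubate overnight at 37 C, 5% CO2. Add test compounds (15 concentrations), then the auranofin–topoisomerase-agent combination. Incubate 48hr, add CellTiter-Glo, wait 30min, read luminescence.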

A short description of test [2]: qHTS assay to identify small molecule inhibitors of chordoma cells - UCH-2 (AID 1259356). (In general: Quantitative high-throughput screening tests each substance at several concentrations.)

Results filed as inconclusive are left out. Entries that show only a call come without a potency. Active and inactive are the calls of the source. The call rests on the fitted dose curve; in most records, active means well fitted curve in the direction sought with a large enough effect; inconclusive means small, poorly fitted or top-dose-only effect, or another doubt; inactive means no such curve, though single readings can be large; an effect the other way counts as inactive or inconclusive.

This note sets out measurements from PubChem BioAssay (NCATS).
Potency means the concentration at half of the fitted maximal effect.

For `Cc1c(C)c2c(c(C)c1O)CC[C@@](C)(CCC[C@@H](C)CCC[C@@H](C)CCCC(C)C)O2`, the Potency entry in test [1] is “inactive”.

For `NC(=O)c1ncn(C2OC(CO)C(O)C2O)n1` (centres undefined), the Potency result in test [1] is “inactive”.

For `CCCCCCC(O)C/C=C/CCCCCCCC(=O)O` (centres undefined), the Potency result in test [1] was “inactive”.

Take `C=C[C@]1(C)C[C@@H](OC(=O)CSC(C)(C)CNC(=O)[C@H](N)C(C)C)[C@]2(C)[C@H](C)CC[C@]3(CCC(=O)[C@H]32)[C@@H](C)[C@@H]1O`: the Potency result in test [1] and in test [2] was “inactive” throughout.

In the case of `CO[C@H]1C=CO[C@@]2(C)Oc3c(C)c(O)c4c(O)c(c(/C=N/N5CCN(C6CCCC6)CC5)c(O)c4c3C2=O)NC(=O)/C(C)=C\C=C[C@H](C)[C@H](O)[C@@H](C)[C@@H](O)[C@@H](C)[C@H](OC(C)=O)[C@@H]1C`, the Potency entry in test [1] and in test [2] was “inactive” throughout.

On to `NC1C2CN(c3nc4c(cc3F)c(=O)c(C(=O)O)cn4-c3ccc(F)cc3F)CC12` (centres undefined), for which, in test [1], the Potency result was “inactive”.

For the compound `COC(=O)[C@H]1[C@H]2C[C@@H]3c4[nH]c5ccccc5c4CCN3C[C@H]2C[C@@H](OC(=O)c2cc(OC)c(OC)c(OC)c2)[C@@H]1OC`, in test [1], the Potency was 10 µM (active).

For the compound `CCOC(=O)C1=C(C)NC(C)=C(C(=O)OCC)C1c1ccccc1C=CC(=O)OC(C)(C)C`, the Potency entry in test [1] and in test [2] was “inactive” in each case.

Turning to `CC[N+](C)(C)Cc1ccccc1Br`, the Potency result in test [1] and in test [2] was “inactive” throughout.

Regarding `Cc1cn([C@H]2C[C@H](O)[C@@H](CO)O2)c(=O)[nH]c1=O`, the Potency result in test [1] and in test [2] was “inactive” each time.

With `CC1(C)S[C@@H]2[C@H](NC(=O)[C@@H](NC(=O)N3CCNC3=O)c3ccccc3)C(=O)N2[C@H]1C(=O)O`, the Potency result in test [1] and in test [2] was “inactive” throughout.

On to `COc1cc(-c2ccc(-[n+]3nc(-c4ccccc4)nn3-c3ccc([N+](=O)[O-])cc3)c(OC)c2)ccc1-[n+]1nc(-c2ccccc2)nn1-c1ccc([N+](=O)[O-])cc1`, for which the figures for the Potency in test [1] and in test [2] were 31.6 µM (active) and 9.2 µM (active), respectively.
